Screening results from PubChem BioAssay.
HCV inh: HCV inhibition; AID 651820; 340,000 tested, 3.4% active; Potency, µM (top dose mostly 41.8 µM), inactives show at the highest dose activity change, negative = inhibition, most hits filed as inhibitors; Huh7.5.1 HCVcc-Cre infection, luciferase reporter, 44 h; further: on the % scale 0 is the no-effect control and ±100 the full control effect
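Luciferase read-out (15 sec integration) after a 15 min room-temperature substrate step quantifies HCVcc-Cre infection. Cells, 1,000 per well, had compound added 4 h post-plating, then virus at ~0.5 moi, and were cultured 44 h.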
VACV Venus inh: vaccinia inhibition (Venus reporter). AID 720580. Vaccinia virus Venus reporter expression, fluorescence. 330,000 tested, 0.46% active. Potency, µM (highest dose often 36.5 µM), inactives show at the top dose activity change, negative = inhibition, actives largely listed as inhibitors; calls by dose curve; tested in A549 cells; further: on the % scale 0 is the no-effect control and ±100 the full control effect; nearly all actives have a fitted effect of over 30% in size
Pf growth 48h: P. falciparum growth inhibition at 48 hours (one generation); P. falciparum luciferase growth in erythrocytes, 48 h; Potency, µM (series often up to 28.7 µM), for inactives: top-dose activity change, negative = inhibition, hits mostly inhibitors; 310,000 tested, 5.9% active; AID 504832; further: on the % scale 0 is the no-effect control and ±100 the full control effect
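A one-generation exposure of luciferase-tagged malaria parasites in RPMI 1640/Albumax erythrocyte culture, 37 C and 5% CO2. Inhibition is inferred from decreased luminescence after adding detection reagent.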
Pf growth 96h: P. falciparum growth inhibition at 96 hours; P. falciparum luciferase reporter growth, 96 h; 320,000 tested, 6.9% active; Potency, µM (top dose mostly 28.7 µM), for inactives: top-dose activity change, negative = inhibition, usual class: inhibitors; AID 504834; further: on the % scale 0 is the no-effect control and ±100 the full control effect
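Cell-based qHTS: luciferase-tagged P. falciparum in erythrocytes (2% hematocrit, 0.05% parasitemia final) incubated with compounds for 96 hours, 37 C, 5% CO2; luciferase detection reagent then added and luminescence measured.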
NS1 function inh: blocks influenza NS1 protein function; Potency, µM (top dose mostly 46.1 µM), for the others: at the top dose activity, positive = more growth; 270,000 tested, 0.4% active; AID 2326; calls by dose curve; further: actives are rising curves; nearly all actives have a fitted effect of over 50% in size
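S. cerevisiae expressing influenza A NS1, grown in glucose, washed, then diluted 1:100 into pH 6.0 -URA galactose medium with 23 nl compound. Growth recovery read as OD600; NS1-free strain serves as control.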
VACV mCherry inh: inhibitors of vaccinia virus infection (mCherry reporter signal). Vaccinia virus mCherry reporter infection, fluorescence. Potency, µM (highest dose often 36.5 µM), without a hit: at the top dose activity change, negative = inhibition, most hits filed as inhibitors. 310,000 tested, 0.63% active. AID 720579; calls by dose curve; tested in A549 cells; further: on the % scale 0 is the no-effect control and ±100 the full control effect; nearly all actives have a fitted effect of over 35% in size
Active calls of the source: *; i = inactive; u = inconclusive; x = no result given; [ ] = another dose, or the depositor's remark. Rows were chosen to be rich in hits. Some 11% of all compounds tested hit in one or more screens of this group. Unless noted, the call rests on the fitted dose curve; in most records, active means well fitted inhibition curve with a large enough effect; inconclusive means small, poorly fitted or top-dose-only effect, or another doubt; inactive means no such curve, though single readings can be large or run the other way. Potency means the concentration at half of the fitted maximal effect.

SMILES | HCV inh | VACV Venus inh | Pf growth 48h | Pf growth 96h | NS1 function inh | VACV mCherry inh
O=C(CN1C(=O)NC2(CCc3ccccc32)C1=O)c1c[nH]c2ccccc12 (stereo not drawn) | 9.6% | -13.9% | 8.28µM* | u | x | -8.3%
Cc1cccc(N2CCN(C(=O)n3ccnc3)CC2)c1C | u | x | u | 11.7µM* | -5.0% | x
COc1ccc(S(=O)(=O)Nc2ccc(Cl)cn2)c(C)c1C | -11.0% | x | 27.3% | u | -37.6% | x
O=C(NCc1csc(-c2ccccc2)n1)c1ccco1 | -16.6% | -10.0% | x | 99.7% | -72.1% | x
CCC(=O)c1ccc(OCC(=O)OCC(=O)c2c(N)n(C)c(=O)n(C)c2=O)cc1 | 16.2% | -9.5% | -1.7% | -29.6% | x | i
C=Cn1cc[n+](CC(=O)c2ccc(-c3ccccc3)cc2)c1 | u | -0.4% | 1.47µM* | u | -9.5% | i
O=C1CCSc2ccc(Cl)cc2N1Cc1ccc(Cl)cc1 | 7.8% | -10.2% | u | 14.7µM* | 3.2% | x
O=C(Nc1ccc(S(=O)(=O)NCCc2ccccc2)cc1)c1ccncc1 | 11.2µM* | x | 29.0% | u | 10.9% | x
COc1cc(NS(=O)(=O)c2ccc(C)cc2)c2ncccc2c1 | u | x | 2.33µM* | -3.1% | -27.8% | x
COc1cc(/C=N/NC(=S)Nc2cccc(S(=O)(=O)N(C)C)c2)cc(OC)c1O | -8.5% | -3.7% | -29.7% | 11.7µM* | 11.6% | -12.4%
COc1ccc(NS(=O)(=O)c2c(C)cc(C)cc2C)cc1 | -20.4% | x | -17.5% | 3.5% | -58.9% | x
COc1ccc(C(=O)/C=C/c2cn(CN3CCN(C)CC3)c3ccccc23)cc1 | 8.91µM* | x | x | u | -109.5% | x
CCN(CC)S(=O)(=O)c1ccc(N/N=C/c2cc(OC)ccc2O)nc1 | 2.82µM* | u | 4.65µM* | 8.28µM* | -18.3% | 2µM*
CCc1ccccc1NC(=O)CCN1C(=O)c2ccccc2C1=O | 9.4% | 3.7% | x | u | -9.8% | x
Cc1ccc(N(C(=O)c2snc(C(N)=O)c2N)C(C(=O)NC2CCCC2)c2ccc(C)o2)cc1 (stereo not drawn) | u | -9.3% | 10.4µM* | u | -1.4% | -11.0%
COc1ccc2c(=O)c3c(=O)n(CCc4ccccc4)c(C)nc3oc2c1 | 11.8% | -12.6% | x | x | x | -9.9%
Cc1cc2c(cc1S(=O)(=O)CCC(=O)NCCc1ccccc1)OCC(=O)N2 | -2.3% | 5.3% | -11.2% | 8.28µM* | -7.8% | 27.1%
COC(=O)c1c(NC(=O)Cc2ccccc2)sc2c1CC(C)(C)NC2(C)C | -27.7% | -25.0% | u | u | -10.8% | -26.8%
Cn1c(=O)c2c(nc(Br)n2C)n(C)c1=O | 6.5% | -10.7% | -12.0% | x | 3.5% | x
CC(=O)c1ccc(OCCCC(=O)N2CCN(S(=O)(=O)c3cccs3)CC2)cc1 | u | x | u | 9.28µM* | -3.6% | x
O=C(CCn1c(=O)[nH]c2ccsc2c1=O)N1CCc2ccccc2C1 | -7.7% | x | 11.1% | 10.4µM* | 3.6% | x
O=C(NN1C(=O)C2C3C=CC(C4CC34)C2C1=O)c1ccccc1Cl (stereo not drawn) | 3.5% | x | 0.8% | u | 1.1% | x
COc1ccc(OC)c(C2CC(c3ccccc3)=NN2C(=S)Nc2ccccc2)c1 (stereo not drawn) | -4.2% | x | 2.33µM* | u | 2.9% | x
Cc1ccc(NC(=O)Cc2ccc([N+](=O)[O-])cc2)c(Br)c1 | 5.2% | -2.4% | -14.8% | -17.2% | 21.3% | -11.6%
COc1ccccc1NC(=O)Cn1nc(-c2ccc(Cl)cc2)c2ccccc2c1=O | 10µM* | -7.5% | x | u | 12.3% | -22.0%
SMILES | HCV inh | VACV Venus inh | Pf growth 48h | Pf growth 96h | NS1 function inh | VACV mCherry inh
CC1=CCC(C(=O)O)(C(=O)N/N=C/c2cccnc2)C(c2ccccc2)C1 (stereo not drawn) | -8.7% | -4.0% | -22.9% | 7.6% | x | 2.3%
CC(=O)Nc1cccc(-c2ccnc3c2CC(C)(C(=O)Nc2ccccc2)O3)c1 (stereo not drawn) | x | -11.9% | x | x | x | u
CCc1nc2ccc(C(=O)NCCOc3ccc(OC)cc3)cn2c1N(CC)CCN(C)C | x | -2.8% | x | x | x | i
COc1cc(OC)cc(-c2c(-c3cccs3)c3cc(-c4ccc(OC)c(F)c4)ccc3n2C)c1 | u | -3.7% | u | u | x | i
COc1ccc(NC(=O)Nc2ccon2)cc1OC | 4.1% | -7.1% | -4.8% | 0.1% | 4.8% | i
COC(=O)c1ccc(NC(=S)NCCc2ccc(OC)cc2)cc1 | u | -22.9% | u | -12.9% | 8.7% | i
COc1ccc(C2SCC(=O)N2c2ccc(OC)cc2)cc1 (stereo not drawn) | -10.3% | x | 3.0% | 374.4% | 5.2% | x
C/C(=N\NC(=O)c1ccc(C(=O)N/N=C(\C)c2ccco2)o1)c1ccco1 | -4.9% | -10.9% | u | 2.62µM* | 6.2% | i
CC1CCCCC1NC(=O)NC(=O)CCl (stereo not drawn) | u | -9.6% | 8.28µM* | u | 1.7% | -13.9%
COc1ccc(NC(=O)c2cc(Br)ccc2Cl)c([N+](=O)[O-])c1 | -3.4% | -10.6% | -7.4%[5.75 µM] | 1.1% | x | -4.1%
CCOC(=O)c1ccc(NC(=O)CC2OCCN(CC)C2=O)cc1 (stereo not drawn) | -1.4% | x | 86.1% | x | -71.1% | x
COc1ccc(Cl)cc1C(=O)Nc1ccccc1N1CCN(C)CC1 | u | -26.4% | u | -67.0% | -3.7% | -14.5%
COc1ccc(NC(=O)C2CCCN(c3nccc(C)n3)C2)cc1 (stereo not drawn) | -1.1% | 1.9% | -12.5% | 10.4µM* | x | i
C=CCn1c(O)c(N=Nc2ccccc2O)c2ccccc21 | -23.5% | u | 9.28µM* | 62.2% | x | -21.2%
Cc1ccc2nc3c(c(Nc4ccc(O)cc4)c2c1)CCC3 | u | -27.8% | 2.33µM* | -86.6% | 4.6% | u
COC(=O)c1ccc([C@H]2CC(=O)O2)cc1 | 31.5% | u | 0.3% | -22.1% | -0.7% | 11.2µM*
O=C(Nc1ccc(-c2cn3ccsc3n2)cc1)C1CC1 | -20.8% | -29.0% | -3.0% | 9.28µM* | -50.0% | u
COc1ccccc1NS(=O)(=O)c1cccc(C(=O)N/N=C/c2ccc3c(c2)OCCO3)c1 | 3.2% | -13.6% | 9.4% | 38.2% | 3.1% | -15.2%
COCCN1C(=O)C(=O)/C(=C(/O)c2ccc(C)cc2)C1c1ccccn1 (stereo not drawn) | 9.9% | 0.0% | -3.1% | 3.29µM* | 2.4% | i
CO/N=C/NC(=O)c1cn(-c2ccc(F)cc2)c(=O)c2ccccc12 | -28.2% | x | 35.0% | 53.2% | 3.5% | x
Cc1ccc(NC(=O)Cn2c(=O)n(CCCCC(=O)NCc3ccco3)c(=O)c3ccccc32)cc1 | -18.6% | u | x | 6.1% | 5.5% | x
N#Cc1ccc(C(=O)Nc2cc(S(=O)(=O)N3CCOCC3)ccc2N2CCOCC2)cc1 | x | 0.1% | x | x | x | i
